From PubChem
MCF10A rerep = inducers of DNA re-replication in MCF 10A breast cells; Potency, µM (series often up to 46.1 µM), hits mostly activators; MCF 10A DNA re-replication, Hoechst nuclear intensity, 48 h; 350,000 tested, 2.9% active; further: nearly all actives have a fitted effect of over 50% in size
SW480 rereplic = DNA re-replication induction in SW480 cells | Potency, µM (series often up to 46.1 µM), usual class: activators | 340,000 tested, 1.8% active | SW480 DNA re-replication, Hoechst DNA content imaging, 48 h; further: nearly all actives have a fitted effect of over 55% in size
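Image-based read-out: total Hoechst fluorescence of nuclei (405 nm excitation, 500-530 nm emission), with hits raising the fraction of high-intensity nuclei. SW480 colon cells incubated 48 hr with compounds at 37 C.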
ELG1 DNA repair = blocks ELG1-dependent DNA repair in HEK293T cells | HEK293T ELG1-luciferase reporter, luminescence, 16 h; DNA damage induced by 5-fluorouridine | Potency, µM (highest dose often 46.1 µM), usual class: inhibitors | 330,000 tested, 2.3% active | AID 504467; further: nearly all actives have a fitted effect of over 55% in size
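Reporter activity after DNA damage by 5-fluorouridine is monitored. Compound-treated cells incubate 16 hr at 37 °C, then ONE-Glo is added for 30 min before luminescence reading.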
KB-3-1 cytotox = KB-3-1 parental cell cytotoxicity; KB-3-1 viability, CellTiter-Glo ATP luminescence, 72 h; Potency, µM (series often up to 46.1 µM), hits mostly cytotoxic; AID 1347075; 400,000 tested, 1.4% active; further: nearly all actives have a fitted effect of over 60% in size
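Luminescent ATP read-out (CellTiter-Glo) measures survival of drug-naive KB-3-1 cells after 72 h compound exposure at 37 °C. Titration series was screened from lowest to highest concentration, with DMSO vehicle plates as background controls.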
KB-V1 cytotox = kills drug-selected multidrug resistant KB-V1 cells | 400,000 tested, 3.4% active | KB-V1 MDR cells viability, CellTiter-Glo, 72 h | Potency, µM (top dose mostly 46.1 µM), actives largely listed as cytotoxic; further: nearly all actives have a fitted effect of over 60% in size
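Cytotoxicity via CellTiter-Glo luminescence after 72 h compound exposure at 37 degrees C. Cells: drug-selected KB-V1 line, DMEM phenol-red free plus 10% FBS. Compounds tested at multiple concentrations; normalized data fitted to concentration-effect curves.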
A number is an active result; – = inactive; ? = inconclusive; · = no result shown; [ ] = another dose, or the depositor's remark. Sampled rows, rich in hits. Any-hit rate of the full collection: about 8.2%. The call rests on the fitted dose curve; in most records, active means well fitted curve in the direction sought with a large enough effect; inconclusive means small, poorly fitted or top-dose-only effect, or another doubt; inactive means no such curve, though single readings can be large; an effect the other way counts as inactive or inconclusive.

SMILES | MCF10A rerep | SW480 rereplic | ELG1 DNA repair | KB-3-1 cytotox | KB-V1 cytotox
O=C1CCN(CCCc2ccccc2)CCN1[C@H](CO)Cc1ccccc1 | – | – | – | – | –
C=CCn1c(SCc2nc3ccccc3[nH]2)nnc1-c1ccc(OC)cc1 | – | – | ? | – | 4.6µM
COc1ccc(C(=O)N2C=Cc3ccccc3C2C(N)=O)cc1 (stereo not drawn) | · | · | · | – | ?
Cc1ccc(Cn2ccsc2=NC(=O)COC(=O)c2ccc(O)cc2O)cc1 | – | ? | – | – | –
CCOC(=O)Cn1c(=N)n(Cc2ccc(C(C)(C)C)cc2)c2ccccc21 | · | · | · | – | –
Cc1nnc2n(-c3ccccc3)c(=O)c3c4c(sc3n12)CC(C)CC4 (stereo not drawn) | – | – | – | – | 8.2µM
O=C(NCC1CCCO1)C1CC(=O)N(c2cccc(Cl)c2)C1 (stereo not drawn) | – | – | ? | – | –
O=C(CSc1ccccc1)N1CCN(C(=O)c2ccco2)CC1 | ? | – | – | – | –
O=c1c2ccccc2ncn1-c1ccc(Cl)cc1[N+](=O)[O-] | – | – | – | – | –
COc1ccc(Nc2ncnc3sc(-c4ccccc4)cc23)cc1 | ? | – | – | ? | 21µM
COc1ccc2oc(C)c(C(=O)c3ccc([N+](=O)[O-])cc3)c2c1 | ? | – | ? | ? | 15µM
COc1cc([N+](=O)[O-])ccc1NC(=O)CC1SC(=Nc2ccc(F)cc2)N(CCC2=CCCCC2)C1=O (stereo not drawn) | ? | – | – | 9.2µM | ?
O=C(Cc1csc(N2CCOCC2)n1)N/N=C/c1ccc(O)c(O)c1O | – | – | 13µM | ? | –
COC(=O)c1cc2occc2n1Cc1nc(-c2ccccc2)oc1C | · | · | · | – | –
O=C(NCCC1=CCCCC1)C1CCN(S(=O)(=O)c2ccc(Br)s2)CC1 | ? | – | – | – | 16µM
CCOC(=O)CNC(=S)N(Cc1ccc(C)cc1)Cc1ccc(C)o1 | – | – | – | – | 16µM
O=C(CCC(=O)Nc1nnc(C2CCCCC2)s1)NCc1ccc(F)cc1 | – | – | – | – | –
COC(=O)c1cc(OC)c(OC)cc1NC(=O)c1ccc(OC)cc1 | ? | – | ? | – | –
Cc1ccc2nc3c(cc(C(=O)NCc4ccco4)c(=N)n3C3CCCC3)c(=O)n2c1 | · | · | – | · | ·
Cc1cc(Cl)ccc1OCC(=O)NCCOc1nc(N2CCCCC2)nc(N2CCOCC2)n1 | – | – | – | – | 4.1µM
C/C(=N\NC(=O)c1c([N+](=O)[O-])c(C)nn1C)c1ccc(NC(=O)C2CCCC2)cc1 | 0.41µM | 5.8µM | ? | 0.46µM | 6.5µM
CCOC(=O)c1cnc(SCc2nc(N)nc(Nc3ccc(C)cc3)n2)nc1N | 10µM | ? | ? | ? | ?
Cc1cc(-c2ccccc2)nc2oc3c(c12)NC(=O)CN(c1ccccc1)C3=O | – | 15µM | – | – | ?
COc1cccc(OCCc2c(C)n[nH]c2C)c1 | – | – | ? | ? | 21µM
CCOC(=O)N1CCN(c2ncc3c(n2)CC(c2ccc(Cl)cc2)CC3=O)CC1 (stereo not drawn) | · | · | · | – | 16.4µM
SMILES | MCF10A rerep | SW480 rereplic | ELG1 DNA repair | KB-3-1 cytotox | KB-V1 cytotox
Cc1cccc(CNC(=O)Cn2nc(C)n3c(cc4cc(F)ccc43)c2=O)c1 | · | · | · | – | –
CC(C)(C)NC(=O)CCN(/N=C/c1ccccc1O)C1=NS(=O)(=O)c2ccccc21 | – | – | – | – | ?
Cc1nc(C(=O)O)cc([N+](=O)[O-])c1C | · | · | · | – | –
O=C1c2cccc3cccc(c23)C(=O)N1CCN1CCN(CC(O)COc2ccc3ccccc3c2)CC1 (stereo not drawn) | ? | ? | 9.2µM | ? | ?
COc1ccc(-c2n[nH]c(C)c2-c2cscn2)c(O)c1 | – | – | – | – | –
COC(=O)c1ccc(NS(=O)(=O)c2cc(-c3cc(C)no3)ccc2OC)cc1 | – | 18.4µM | – | 5.8µM | ?
Cc1ccc(-c2csc3ncnc(NS(=O)(=O)c4ccc(Cl)cc4)c23)cc1 | ? | – | – | – | –
Cc1ccc(CN2CC(N3CC=CC3)CS2(=O)=O)cc1 (stereo not drawn) | · | · | · | – | ?
COc1ccc(-c2c(C(F)(F)F)[nH]n3c(=O)cc(-c4ccccc4)nc23)cc1 | 2.6µM | 29µM | ? | – | ?
Cn1c(NC(=O)c2ccc(F)cc2)nc2ccccc21 | – | ? | ? | ? | –
COc1ccc(CNC(=S)Nc2ccc3nc(N4CCN(C)CC4)cc(C)c3c2)cc1 | ? | – | – | – | –
O=C(NNC(=O)c1cc(Cl)ccc1O)c1cccs1 | – | 21µM | ? | – | –
CC(C)Oc1ccc(/C=C/C(=O)NCC2COc3ccccc3O2)cc1 (stereo not drawn) | – | – | – | – | ?
N#C/C(=C\c1cccc([N+](=O)[O-])c1)C(=O)NCc1cccnc1 | – | – | 20.6µM | – | –
COCCn1c(N)c(S(=O)(=O)c2cccs2)c2nc3ccccc3nc21 | 23.1µM | – | – | – | –
N#CC1=C(N)Oc2cc3ccccc3cc2C1c1cccs1 (stereo not drawn) | ? | ? | – | 10µM | –
CCN(CC(=O)Nc1ccc2c(c1)OCCO2)S(=O)(=O)c1ccc(C)cc1 | – | – | – | – | 16.4µM
CCCC(=O)N1CCC1(C)C(=O)Nc1ccc(OC)c(OC)c1 (stereo not drawn) | · | · | · | – | –
CCc1cccc(NC(=O)COC(=O)C2COc3ccccc3O2)c1 (stereo not drawn) | · | · | · | – | –
COc1ccccc1Oc1ccc(S(=O)(=O)N2CCOCC2)cc1S(=O)(=O)N1CCOCC1 | – | – | – | – | –
CCCCc1nn2c(=O)cc(COC(=O)c3ccc(NC(=O)c4cccc(OC)c4)cc3)nc2s1 | · | · | · | – | ?
COc1cccc(/C=N/NC(=O)c2cnccn2)c1O | – | 5.17µM | – | – | –
O=C(C(Cl)Cl)N1c2ccccc2OCC1c1ccccc1 (stereo not drawn) | ? | – | – | 18µM | ?
N#Cc1ccccc1NC(=O)CNc1ccccc1N1CCCCC1 | ? | – | ? | – | 21µM
O=C(CCN1CCCCCC1)c1ccccc1 | – | – | – | – | –
Cc1cc(NCc2ccccn2)n2nc(C)c(-c3ccccc3)c2n1 | – | ? | 23µM | – | –
CCn1cc2nc(SCc3cc(C)ccc3C)n(CCc3ccccc3)c(=O)c2n1 | · | · | · | – | –
Cc1cn2c(=O)cc(COc3ccc(Cl)cc3)nc2s1 | · | · | · | – | –
COc1cccc(-c2csc(N3CCN(C(=S)Nc4ccc(Cl)cc4)CC3)n2)c1 | – | – | ? | – | 23.1µM
